Inhibition data for 55 compounds are collected here from PubChem BioAssay AID2073 (Sanford-Burnham Center for Chemical Genomics, 2009).

Among all 290,000 compounds or so, about 570 (0.2%) were called active. Not shown: some 1% with an inconclusive outcome. Rule as the data show it: active = inhibition mostly above about 51% (no sharp cut-off); inconclusive = no clear call, values can overlap the other calls; inactive = mostly below about 53%. This excerpt belongs to a sample that is enriched for actives.

In this experiment the target is Voltage-dependent N-type calcium channel subunit alpha-1B (Homo sapiens) (UniProt Q00975). In words: disruptors of CaV2.2 binding to Mint1 – biochemical, HTRF (AID 2073). To be noted: HTRF protein-protein interaction, Mint1-CaV2.2, at 20 µM, stronger effect = higher value. In general terms: Time-resolved FRET reads energy transfer from a long-lived donor to a nearby acceptor.

The mark [1] stands for this setting: measured here: average of repeat tests.

Sequence of Voltage-dependent N-type calcium channel subunit alpha-1B (Homo sapiens) (Q00975 whole entry, looked up): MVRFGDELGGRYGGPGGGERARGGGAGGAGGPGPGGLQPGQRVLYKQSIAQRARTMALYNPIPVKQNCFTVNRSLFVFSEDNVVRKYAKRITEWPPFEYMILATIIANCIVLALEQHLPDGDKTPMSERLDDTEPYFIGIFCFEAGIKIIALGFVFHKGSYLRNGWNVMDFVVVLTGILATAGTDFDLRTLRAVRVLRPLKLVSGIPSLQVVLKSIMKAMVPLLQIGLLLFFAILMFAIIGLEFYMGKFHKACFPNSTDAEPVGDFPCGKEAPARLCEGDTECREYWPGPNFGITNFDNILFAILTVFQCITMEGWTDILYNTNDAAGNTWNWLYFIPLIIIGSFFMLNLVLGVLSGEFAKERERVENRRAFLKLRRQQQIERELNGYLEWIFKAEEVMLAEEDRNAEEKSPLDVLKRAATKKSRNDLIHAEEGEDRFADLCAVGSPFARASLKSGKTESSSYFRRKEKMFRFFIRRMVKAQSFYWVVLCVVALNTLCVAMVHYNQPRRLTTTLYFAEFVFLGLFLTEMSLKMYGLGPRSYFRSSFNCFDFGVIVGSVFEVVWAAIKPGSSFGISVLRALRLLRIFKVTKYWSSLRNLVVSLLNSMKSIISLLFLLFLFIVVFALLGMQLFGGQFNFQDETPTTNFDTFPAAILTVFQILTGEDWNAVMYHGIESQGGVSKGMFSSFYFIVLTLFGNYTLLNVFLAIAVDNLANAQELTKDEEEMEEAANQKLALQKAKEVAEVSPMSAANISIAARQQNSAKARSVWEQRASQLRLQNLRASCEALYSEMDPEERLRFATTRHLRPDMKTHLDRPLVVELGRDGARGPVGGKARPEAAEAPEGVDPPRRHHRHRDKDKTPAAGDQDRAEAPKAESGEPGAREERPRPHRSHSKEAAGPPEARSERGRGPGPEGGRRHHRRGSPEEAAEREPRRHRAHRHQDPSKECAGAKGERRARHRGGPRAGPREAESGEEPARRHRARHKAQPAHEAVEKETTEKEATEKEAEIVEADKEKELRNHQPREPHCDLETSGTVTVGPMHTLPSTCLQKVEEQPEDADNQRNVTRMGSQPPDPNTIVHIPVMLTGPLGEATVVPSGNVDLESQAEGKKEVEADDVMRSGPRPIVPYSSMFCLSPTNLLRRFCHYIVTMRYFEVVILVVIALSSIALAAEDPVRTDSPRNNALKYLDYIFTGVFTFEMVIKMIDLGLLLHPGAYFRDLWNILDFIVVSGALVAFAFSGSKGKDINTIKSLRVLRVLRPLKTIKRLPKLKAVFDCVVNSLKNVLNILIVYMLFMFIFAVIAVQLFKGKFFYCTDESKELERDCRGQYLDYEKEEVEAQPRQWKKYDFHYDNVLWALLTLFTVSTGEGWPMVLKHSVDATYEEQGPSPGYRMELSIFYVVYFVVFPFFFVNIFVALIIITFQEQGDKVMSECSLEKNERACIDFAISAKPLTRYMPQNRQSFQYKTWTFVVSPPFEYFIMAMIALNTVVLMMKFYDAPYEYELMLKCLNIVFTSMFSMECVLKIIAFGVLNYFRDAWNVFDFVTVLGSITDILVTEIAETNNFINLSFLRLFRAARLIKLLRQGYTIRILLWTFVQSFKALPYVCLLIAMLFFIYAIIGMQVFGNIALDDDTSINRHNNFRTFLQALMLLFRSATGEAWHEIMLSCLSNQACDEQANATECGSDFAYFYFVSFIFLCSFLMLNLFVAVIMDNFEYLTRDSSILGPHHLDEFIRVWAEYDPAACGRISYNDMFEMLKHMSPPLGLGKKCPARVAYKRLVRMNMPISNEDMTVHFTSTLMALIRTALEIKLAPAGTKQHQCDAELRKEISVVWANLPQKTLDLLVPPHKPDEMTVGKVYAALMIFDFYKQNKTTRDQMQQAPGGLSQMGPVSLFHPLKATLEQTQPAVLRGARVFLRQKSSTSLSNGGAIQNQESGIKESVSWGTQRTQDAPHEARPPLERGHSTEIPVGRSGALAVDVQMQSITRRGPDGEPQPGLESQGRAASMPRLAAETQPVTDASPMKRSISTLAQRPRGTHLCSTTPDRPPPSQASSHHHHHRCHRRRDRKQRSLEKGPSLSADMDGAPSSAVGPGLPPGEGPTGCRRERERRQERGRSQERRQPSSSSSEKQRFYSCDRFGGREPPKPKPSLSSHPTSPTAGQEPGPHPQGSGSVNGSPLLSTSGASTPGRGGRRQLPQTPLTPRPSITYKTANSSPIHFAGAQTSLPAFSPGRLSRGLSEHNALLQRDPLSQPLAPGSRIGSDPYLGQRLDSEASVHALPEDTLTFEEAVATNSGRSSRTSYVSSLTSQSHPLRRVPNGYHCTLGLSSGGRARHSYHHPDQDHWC

Broadly, the inhibition is the drop in the measured response relative to a control, in per cent. With `Cc1cc(C=C2C(=O)NC(=S)NC2=O)c(C)n1-c1ccc2c(c1)OCO2`, the inhibition is 53.2% (active).

As to `O=C(CN1CC(c2ccccc2)CC1=O)NCc1ccc(F)cc1` (stereo not drawn), the inhibition is -3.7% (inactive). Regarding `CC(C)n1c(=O)c(C=Nc2ccc(Cl)cc2)c(O)n(Cc2ccco2)c1=O`, the inhibition is 63.2% (inactive). For the same compound, the inhibition under setting [1] stood at 17.6%. For `CCN(CC)C(=O)c1ccc(NC(=O)CCCSc2ccccc2)cc1`, the inhibition is -3.4% (inactive). Turning to `COc1cccc(-n2c(/C=C/c3ccc(O)c(O)c3)nc3ccccc3c2=O)c1`, the inhibition is 62.6% (active). Still for that read-out and setting: the value for `COc1ccc(N=Nc2c(O)[nH]c(=S)[nH]c2=O)cc1` was -13.3% (inactive). Same read-out and setting: the same measure for `O=[As](O)(O)c1ccc(N=Nc2ccc(O)cc2)cc1`: 15.6% (inactive); for `O=C(O)CCn1cc(C=C2C(=O)NC(=O)NC2=O)c(-c2cc3ccccc3oc2=O)n1`: 42.3% (inactive); for `CCCCCCn1c(O)c(C=NCCN2CCOCC2)c(=O)[nH]c1=O`: -1.8% (inactive). For `CC(C)[C@H]1C(=O)N2CCC[C@H]2[C@]2(O)O[C@](NC(=O)[C@@H]3C=C4c5cccc6[nH]cc(c56)C[C@H]4N(C)C3)(C(C)C)C(=O)N12`, the inhibition is 69.1% (inactive). Further, the inhibition under setting [1] is 26.9%.

For the compound `COc1ccc(-n2c(/C=C/c3ccc(O)c(O)c3)nc3ccccc3c2=O)cc1`, the inhibition is 40.5% (inactive). With `COc1c(C=C2C(=O)NC(=O)NC2=O)c(CCN(C)C(=O)c2ccccc2)cc2c1OCO2`, the inhibition was 15.8% (inactive). Still for that read-out and setting: the value for `C=CCN1C(=O)/C(=C/c2cccs2)C(=O)NC1=S` was -17.9% (inactive). Same read-out and setting: the value for `Cc1oc(-c2ccccc2)nc1CN1C(=O)CN=C(c2ccccc2)c2ccccc21` was -1.1% (inactive). Same read-out and setting: the same measure for `CNC(=S)N(C)CCc1cc2c(c(OC)c1C=C1C(=O)NC(=O)NC1=O)OCO2`: 50.6% (active).

With `CC(C)C[C@H]1C(=O)N2CCCC2[C@]2(O)O[C@](NC(=O)[C@@H]3C=C4c5cccc6[nH]cc(c56)CC4N(C)C3)(C(C)C)C(=O)N12` (stereo partly drawn), the inhibition was 67.7% (inactive). Also, the inhibition under setting [1] was 31.4%.

In the case of `CCc1ccc(N2C(=O)NC(=O)/C(=C/c3cccn3CCOc3ccc(C)cc3)C2=O)cc1`, the inhibition is 17.5% (inactive).

As to `O=C1CC(=O)N(c2cccc(Br)c2)C(=O)N1`, the inhibition is 3.7% (inactive). Still for that read-out and setting: the same measure for `O=c1[nH]c(=S)n(-c2ccccc2Cl)c(O)c1C=NCCN1CCNCC1`: -0.4% (inactive). As to `COc1ccc(Cl)cc1N=Cc1c(O)n(C)c(=O)n(C)c1=O`, the inhibition was 15.7% (inactive). On the same count and under the same terms, the same measure for `O=C(Cc1ccc(Br)cc1)N1CCN(Cc2ccccc2)CC1`: 9.2% (inactive); for `CC(C)n1c(=O)c(C=Nc2ccc(F)cc2)c(O)n(Cc2ccco2)c1=O`: 14.1% (inactive); for `Cc1cc(C=C2C(=O)NC(=O)NC2=O)c(C)n1-c1ccc2c(c1)OCO2`: 16.8% (inactive).

`NP(=O)(OCCCc1ccccc1)Oc1ccc(Cl)cc1` (stereo not drawn): the inhibition is 2.9% (inactive). For `CC(C)CC(NC(=O)C1CCCCC1)C(=O)N1CCC2(CC1)OCCO2` (stereo not drawn), the inhibition was -0.4% (inactive). The same measure, in the same setting: the same measure for `CCOP(=O)(OCC)/C(C#N)=C/c1ccc(Br)cc1`: 3.7% (inactive). With `O=C1NC(=S)N(Cc2ccco2)C(=O)/C1=C\c1cccs1`, the inhibition is 76.9% (active).

Regarding `O=C1C2(c3ccccc3)CN3CN(C2)CC1(c1ccccc1)C3`, the inhibition is -5.2% (inactive). Same read-out and setting: the value for `COc1ccc(CC[n+]2cc(/N=C(\C)[O-])on2)cc1OC` was 11.6% (inactive); that for `CCc1ccc(/C=C(/C#N)C(N)=S)cc1` was 84.5% (active); that for `CCC(=O)Nc1ccccc1` was -4.1% (inactive).

In the case of `O=C1/C(=C\c2ccc([N+](=O)[O-])cc2)N2CCC1CC2`, the inhibition is -2.4% (inactive). Still for that read-out and setting: the same measure for `CN(C)C(=S)SSC(=S)N(C)C`: 78% (active); for `C[n+]1ccc(-c2ccncc2)cc1`: 6.3% (inactive). For the compound `Cc1cc(/C=C2\C(=O)NC(=O)N(C)C2=O)c(C)n1-c1ccc2c(c1)OCO2`, the inhibition was 0.4% (inactive).

Consider `CN1CCN(C(=O)Cc2ccccc2)CC1`, for which the inhibition is 5.6% (inactive).

On to `CC(=O)N1CCN(Cc2ccc(Cl)nc2)CC1`, for which the inhibition was 5.2% (inactive). The same measure, in the same setting: the same measure for `CC(C)[C@@]1(NC(=O)[C@@H]2C=C3c4cccc5[nH]cc(c45)C[C@H]3N(C)C2)O[C@@]2(O)[C@@H]3CCCN3C(=O)[C@H](Cc3ccccc3)N2C1=O`: 66.3% (active); for `O=c1c2ccccc2nc(/C=C/c2ccc(O)c(O)c2)n1-c1ccccc1`: 33.3% (inactive); for `CNC(=S)N(C)CCc1cc2c(c(OC)c1/C=C1/C(=O)NC(=O)N(C)C1=O)OCO2`: 6.3% (inactive).

On to `O=C(O)CCn1cc(C=C2C(=O)NC(=S)NC2=O)c(-c2cccc(Br)c2)n1`, for which the inhibition is 75.7% (active).

`N#CC(C#N)=Cc1ccc(C=C(C#N)C#N)cc1`: the inhibition was 19.1% (inactive). Still for that read-out and setting: the value for `CSc1nc(N)c(N=Nc2ccc([As](=O)(O)O)cc2)c(=O)[nH]1` was 58.9% (active); that for `O=C1NC(=O)C(CCc2ccncc2)(CCc2ccccn2)C(=O)N1c1ccc(Br)cc1` (stereo not drawn) was 16.2% (inactive); that for `O=C(O)CCn1cc(C=C2C(=O)NC(=O)NC2=O)c(-c2ccc(Br)cc2)n1` was 11.7% (inactive).

For `COc1cc(Br)c(CNCCc2ccc3c(c2)OCO3)cc1OC`, the inhibition was -3.9% (inactive).

As for `CN1C(=O)C(=Cc2ccc(OCCN(C)c3ccccn3)cc2)C(=O)N(C)C1=O`, the inhibition is 3.3% (inactive). Same read-out and setting: the same measure for `CC(C)n1c(=O)c(C=Nc2ccc(Br)cc2)c(O)n(Cc2ccco2)c1=O`: 59.1% (active); for `O=C1NC(=O)N(Cc2ccc(F)cc2)C(=O)/C1=C/c1cccs1`: 29.5% (inactive); for `Cc1c(C=C2C(=O)N(C)C(=S)N(C)C2=O)c2ccccc2n1CC(=O)NCC1CCCO1` (stereo not drawn): -5.7% (inactive). For the compound `CCCCC/C=C\C/C=C\C/C=C\C/C=C\CCCC(=O)Nc1ccc(O)cc1`, the inhibition was 51% (active). Consider `CN(C)P1(N(C)C)=NC(C(F)(F)F)=NC(C(F)(F)F)=N1`, for which the inhibition was 2.9% (inactive). On the same count and under the same terms, the value for `C=Cn1ccnc1P(=S)(c1ccc(Cl)cc1)c1nccn1C=C` was 4.2% (inactive).

As for `Cc1ccc(NC(=O)c2cn(CCC#N)nc2-c2ccc3c(c2)OCCO3)c([N+](=O)[O-])c1`, the inhibition was -4.2% (inactive). With `COc1cc2c(c(OC)c1)C(=O)OC(C)CCCC(=O)CCCCC2` (stereo not drawn), the inhibition is 7.1% (inactive).
